# Rows were chosen to be rich in hits. Some 2.4% of all compounds tested hit in one or more screens of this group.
# Platelet DG rel – inhibitors of platelet dense granule secretion, primary screen, cell-based, MLPCN, human platelets; human platelet-rich plasma, SFLLRN dense granule ATP release, luminescence; inhibition, %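 (compounds screened at 7.5 µM in platelet-rich plasma)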; actives 0.22% (n = 300,000);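 active = mean replicate score, as percent of positive control, at or above 50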
# SENP8 block-1 – SENP8 protease inhibitors, primary screen, biochemical, luminescence; actives 1.2% (n = 330,000); Sentrin-specific protease 8 (Homo sapiens), Q96LD8; purified SENP8, Z-RLRGG-aminoluciferin cleavage; AID 2540, 2010; inhibition, % at 10 µM; in the data active = inhibition above about 50%
# SENP8 block-2 – human SENP8 protease inhibitors, primary screen, biochemical, fluorescence, Nedd8 protein substrate, uHTS; Sentrin-specific protease 8 (Homo sapiens), Q96LD8; recombinant SENP8; inhibition, % at 20 µM; actives 0.64% (n = 360,000); in the data active = inhibition mostly above about 40%, no sharp cut-off; inactive = mostly below about 27%
# SENP7 inh – SENP7 protease inhibitors, primary screen, biochemical, luminescence, uHTS; inhibition, % at 5 µM; AID 434973, 2010; recombinant SENP7, Z-RLRGG-aminoluciferin luminescence, 40 min; actives 1.5% (n = 330,000);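 active = inhibition above about 50% at the single test dose, limit read from the data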;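 note: plate controls were DMSO with enzyme for no effect and no enzyme buffer wells for full effect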
# SENP6 inh – SENP6 protease inhibitors, primary screen, biochemical, luminescence, uHTS; Sentrin-specific protease 6 (Homo sapiens), Q9GZR1; Recombinant SENP6 catalytic domain, aminoluciferin luminescence; inhibition, % at 10 µM; actives 1.8% (n = 330,000); AID 2599, 2010;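 active = inhibition above about 50% at the single tested dose, limit read from the data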;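 note: plate controls were DMSO wells with enzyme for no effect and DMSO wells lacking enzyme for full effect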
# Target sequence (Q9GZR1 628-1112 limits assumed): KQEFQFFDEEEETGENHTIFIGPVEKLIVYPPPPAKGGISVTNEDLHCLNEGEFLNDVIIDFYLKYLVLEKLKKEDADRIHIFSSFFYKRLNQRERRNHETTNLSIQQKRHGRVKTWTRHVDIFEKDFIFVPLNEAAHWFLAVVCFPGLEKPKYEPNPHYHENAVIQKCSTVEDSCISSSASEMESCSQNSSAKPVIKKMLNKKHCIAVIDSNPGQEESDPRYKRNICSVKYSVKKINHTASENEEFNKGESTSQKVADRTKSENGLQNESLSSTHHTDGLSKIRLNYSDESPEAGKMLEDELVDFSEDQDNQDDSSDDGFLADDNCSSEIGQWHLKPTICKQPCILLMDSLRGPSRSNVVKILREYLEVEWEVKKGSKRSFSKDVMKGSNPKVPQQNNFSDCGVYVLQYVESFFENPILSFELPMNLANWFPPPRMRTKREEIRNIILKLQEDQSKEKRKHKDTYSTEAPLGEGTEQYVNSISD
# SENP8 conf – human SENP8 protease inhibitors, confirmation, biochemical, Nedd8 protein substrate, single concentration. actives 15% (n = 1,400). AID 624319, 2012. purified SENP8, Nedd8-AMC/pro-Nedd8 cleavage fluorescence, 30 min. shares compounds with SENP8 block-2. inhibition, % at 25 µM; in the data active = inhibition mostly above about 39%, no sharp cut-off; inactive = mostly below about 34%
# The depositor's hits bear a star; · = no result shown.
SMILES,Platelet DG rel,SENP8 block-1,SENP8 block-2,SENP7 inh,SENP6 inh,SENP8 conf
[O-]/C(=C(\C(=S)NCc1ccco1)[n+]1ccccc1)c1ccccc1Br,7.1,2.3,41.6*,10.0,7.4,32.6
CCOc1ccccc1N1CC(C(=O)NCCOc2ccccc2OC)CC1=O (configuration not stated),8.3,-13.0,10.4,10.5,-15.2,·
COc1nc(/C=C/N(C)C)c([N+](=O)[O-])c(OC)n1,3.4,3.6,43.1*,-1.5,-0.4,18.9
CC(C)C1/C(=N/O)CC(c2ccccc2)NC1c1ccccc1 (configuration not stated),-6.5,-3.1,7.8,5.7,-15.6,·
CC(C)(C)OC(=O)NCCCCCNC(=O)c1nc[nH]c1C(=O)N1CCc2ccccc2C1,·,-14.4,47.9*,-6.8,-4.6,56.8*
CCN1CCN(c2nc3c(C)cccn3c(=O)c2/C=C(\C#N)C(=O)NC)CC1,2.5,1.5,-282.0,-0.4,-17.1,·
O=C(Nc1ccc(F)cc1)c1ccc2c(=O)n(CC3CCCO3)c(=S)[nH]c2c1 (configuration not stated),1.7,-0.7,12.5,7.8,2.5,·
Cc1cc2c(NC(=O)CC(C)(C)CC(=O)O)cccc2nn1,-2.0,5.1,43.7*,8.7,9.7,6.5
O=C(NCc1cccnc1)C1Cc2c(-c3ccc(Cl)cc3)ccnc2O1 (configuration not stated),·,·,15.5,·,·,·
CC1CN(N=Cc2ccc([N+](=O)[O-])o2)C(=N)O1 (configuration not stated),·,·,48.1*,·,·,28.9
CC(C)CC(=O)NC(=S)Nc1cccc(NC(=O)c2ccccc2Cl)c1,-5.1,-0.4,3.5,6.0,-3.9,·
COc1ccc(NC(=S)N(CCCN2CCCC2)Cc2cccs2)cc1,-6.9,-2.7,22.0,2.3,1.0,·
C/C=C/c1ccc(OCCCn2cncn2)c(OC)c1,0.0,-8.3,47.1*,-15.2,-9.7,12.3
Cc1[nH][nH]c(=O)c1C(c1ccc(-c2cccc(C(=O)O)c2)o1)c1c(C)[nH][nH]c1=O,-1.7,18.7,51.9*,16.4,39.0,69.5*
Oc1ccc(C[C@H]2CNC(=S)N2CC2CCCN2C[C@H](Cc2ccc(O)cc2)N2C[C@H](Cc3ccc(O)cc3)N(CC3CCCCCC3)C2=S)cc1 (some centres not stated),·,·,7.5,·,·,·
COc1ccc(Br)c(C(=O)OCC(=O)N2CCC(Cc3ccccc3)CC2)c1,·,-6.6,41.7*,-9.0,-3.4,7.2
Cc1csc(=O)n1CCC(=O)OC(C)C(=O)NCc1ccccc1 (configuration not stated),·,3.6,7.7,2.5,-6.0,·
O=C1C(NS(=O)(=O)c2ccccc2)=C(N2CCN(c3ccc(F)cc3)CC2)C(=O)c2ccccc21,4.8,-0.7,35.6,8.1,10.5,·
O=C(Cc1cccc2ccccc12)Nc1ccccc1Br,7.1,-6.6,14.8,-16.2,-10.7,·
CN(C)c1ccc(NC(=O)CN2CCC(N3CCCCC3)CC2)cc1,3.0,3.8,41.6*,1.2,-2.0,-12.4
CN(C)c1ccc(NC(=S)NC(=O)/C=C/c2ccc(Cl)cc2)cc1,0.4,16.5,41.2*,6.3,-9.6,26.3
CCCc1c(-c2cccc(Br)c2)ncn1Cc1ccccc1OC,·,·,9.6,·,·,·
Cc1ccc(S(=O)(=O)N(CC(=O)Nc2ccc(Cl)c([N+](=O)[O-])c2)C2CCCCC2)cc1,7.3,1.5,45.0*,10.5,-0.2,18.2
O=C(NC1C(=O)NNC1c1ccccc1)c1ccccc1 (configuration not stated),-16.7,-4.5,55.1*,-4.7,13.5,16.7
CCOc1ccc(NC(=S)Nc2cc(OC)c(Cl)cc2OC)cc1,6.9,1.4,44.5*,8.7,10.6,7.4
SMILES,Platelet DG rel,SENP8 block-1,SENP8 block-2,SENP7 inh,SENP6 inh,SENP8 conf
CCOc1cccc(/C=N/NC(=O)c2ccc3c(c2)OCCO3)c1O,4.3,1.1,-16.1,4.5,6.9,·
O=S(=O)(c1ccc(NC(=S)Nc2ccc3c(c2)OCO3)cc1)N1CCOCC1,5.0,4.9,44.5*,11.1,12.9,-4.9
Cc1ccc(NC(=O)NC2(C(=O)NCc3ccco3)CCCCC2)cc1,0.1,-7.2,40.1*,-3.4,-2.2,11.9
CCc1ccc2c(c1)c1nc(C)sc1n2CC,-1.4,9.2,95.7*,8.8,20.4,15.0
CCOC(=O)N1CCN(C(=O)COC(=O)CNC(=O)c2ccc(C)cc2)CC1,-2.5,9.0,42.9*,2.1,-8.4,21.1
c1ccc(-c2cc(NCCN3CCCCC3)c3ccccc3n2)cc1,3.6,5.5,-48.7,3.2,1.4,·
O=C(N/C=C/n1cnc2cc(C(F)(F)F)ccc21)c1ccccc1F,-2.3,-5.6,8.8,-4.4,-5.7,·
N#C/C(=N\Nc1ccc(S(=O)(=O)N2CCOCC2)cc1)C(N)=S,6.6,10.1,35.8,3.3,-5.3,·
CCOC(=O)c1sc(C)c2c(=O)n(CC(=O)c3ccc(Br)cc3)nnc12,-6.1,-6.4,40.5*,3.6,-8.9,17.9
Cc1ccc(-c2noc(C3CCCCC3)n2)cc1,2.1,19.9,3.5,15.4,14.1,·
CCC(C)[C@H](NS(=O)(=O)c1ccc(C)cc1)C(=O)N1CCC(C(=O)N2CCC(C(=O)OC)CC2)CC1 (some centres not stated),18.4,-2.7,45.8*,5.6,13.0,3.4
CCC(CC)C(=O)N1CCN(Cc2nc3ccccc3c(=O)[nH]2)CC1,-3.1,3.9,-12.8,-3.6,5.8,·
O=C(CCC(=O)c1ccc(Cl)cc1)OCc1nc2ccsc2c(=O)[nH]1,2.0,-6.7,4.9,-7.2,-19.6,·
O=C(Nc1c(-c2ccccc2)[nH][nH]c1=O)c1cccc(C(F)(F)F)c1,·,·,49.3*,·,·,13.1
Cc1ccc(N2C(=O)Cc3ccccc3C2=O)cc1,-3.6,22.7,69.1*,17.3,40.5,55.5*
COc1ccc(CCN2C(=O)CC(NCCc3ccc(S(N)(=O)=O)cc3)C2=O)cc1OC (configuration not stated),2.6,-1.9,40.1*,-1.7,-2.0,21.2
CC1=NN(c2ccc(C)cc2C)C(=O)C1C(c1ccccc1O)C1C(=O)N(c2ccc(C)cc2C)N=C1C (configuration not stated),31.3,14.6,58.2*,26.9,43.8,57.4*

# Bioassay records: PubChem, several laboratories
